According to PubChem BioAssay AID1159580 (chemical genetic matrix, 2015):
“And” between values parts separate entries of the source, which are not always exact repeats. Identical values can stand only once. About 2,000 (36%) of roughly 5,500 compounds were called active. Another 18% or so got no clear call; they are omitted. Cut-off read from the data, not from the text of the source: active = normalized growth mostly below about 0.91 (no sharp cut-off); inconclusive = no clear call, values can overlap the other calls; inactive = mostly above about 0.92. Some of the results follow.

Experiment: chemical genetic growth profiling, strain panel (AID 1159580);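 note: tested at 20 µM; growth read once vehicle control cultures reached saturation at 30 °C; 1 = growth at the plate median or of vehicle wells; lower values mean less growth of the strain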
Conditions: S. cerevisiae deletion strains, growth OD
[1] = locus YAL013W, strain DEP1, stronger effect = lower value
[2] = locus YBR229C, strain ROT2, stronger effect = lower value
[3] = locus YCL061C, strain MRC1, stronger effect = lower value
[4] = locus YDL101C, strain DUN1, stronger effect = lower value
[5] = locus YEL061C, strain CIN8, stronger effect = lower value
[6] = locus YHR030C, strain SLT2, stronger effect = lower value
[7] = locus YJL187C, strain SWE1, stronger effect = lower value
[8] = locus YJR043C, strain POL32, stronger effect = lower value
[9] = locus YJR075W, strain HOC1, stronger effect = lower value
[10] = locus YLR039C, strain RIC1, stronger effect = lower value
[11] = locus YLR262C, strain YPT6, stronger effect = lower value
[12] = locus YMR307W, strain GAS1, stronger effect = lower value
[13] = locus YNL128W, strain TEP1, stronger effect = lower value
[14] = locus YPL241C, strain CIN2, stronger effect = lower value

Measured: normalized growth

COc1ccc(/C=C2\CC/C(=C\c3ccc(OC)c(OC)c3)C2=O)cc1OC
inactive: [1] 0.988 | [2] 0.998 | [3] 0.996 | [4] 0.974 | locus YDL134C, strain PPH21, stronger effect = lower value 1.02 | locus YDR150W, strain NUM1, stronger effect = lower value 0.904 | [5] 0.986 | locus YGR078C, strain PAC10, stronger effect = lower value 0.978 | locus YGR229C, strain SMI1, stronger effect = lower value 1 | [6] 0.902 | locus YHR087W, strain rtc3, stronger effect = lower value 0.977 | [7] 1.01 | [8] 0.966 | [9] 1.03 | [10] 0.936 | locus YLR058C, strain SHM2 (second series), stronger effect = lower value 1.01 | locus YLR085C, strain ARP6, stronger effect = lower value 0.989 | [11] 0.964 | locus YML094W, strain GIM5, stronger effect = lower value 1.03 | locus YMR219W, strain ESC1, stronger effect = lower value 0.995 | locus YMR263W, strain SAP30, stronger effect = lower value 0.973 | [12] 0.817 | [13] 0.997 | locus YNL153C, strain GIM3, stronger effect = lower value 0.989 | locus YNL298W, strain CLA4 (second series), stronger effect = lower value 0.987 | locus YNL322C, strain KRE1, stronger effect = lower value 0.999 | locus YNR030W, strain Alg12, stronger effect = lower value 0.974 | locus YPL055C, strain LGE1, stronger effect = lower value 0.907 | [14] 0.974 | locus YPR135W, strain CTF4, stronger effect = lower value 0.919

COc1ccc2c(c1)OC/C(=C/c1ccc(OC)c(OC)c1)C2=O
inactive: [1] 1.01 | locus YAL021C, strain ccr4, stronger effect = lower value 0.997 | locus YAL030W, strain snc1, stronger effect = lower value 0.986 | locus YBL061C, strain skt5, stronger effect = lower value 1 | locus YBR021W, strain FUR4, stronger effect = lower value 0.873 | locus YBR171W, strain sec66, stronger effect = lower value 0.978 | [2] 0.981 | locus YBR279W, strain paf1, stronger effect = lower value 0.946 | locus YCL029C, strain bik1, stronger effect = lower value 0.943 | locus YCR088W, strain abp1, stronger effect = lower value 0.98 | locus YDL005C, strain med2, stronger effect = lower value 1.02 | locus YDL035C, strain GPR1, stronger effect = lower value 0.978 | locus YDL040C, strain nat1, stronger effect = lower value 0.974 | locus YDL074C, strain BRE1, stronger effect = lower value 0.928 | [4] 0.95 | locus YDL185W, strain tfp1, stronger effect = lower value 0.987 | locus YDL192W, strain arf1, stronger effect = lower value 0.944 | locus YDR001C, strain nth1, stronger effect = lower value 0.983 | locus YDR069C, strain doa4, stronger effect = lower value 1.01 | locus YDR101C, strain arx1, stronger effect = lower value 0.963 | locus YDR159W, strain sac3, stronger effect = lower value 0.874 | locus YDR195W, strain ref2 1.1 | locus YDR297W, strain sur2, stronger effect = lower value 0.943 | locus YDR334W, strain swr1, stronger effect = lower value 0.974 | locus YDR388W, stronger effect = lower value 0.958 | locus YEL037C, strain rad23, stronger effect = lower value 0.984 | locus YER015W, strain faa2, stronger effect = lower value 0.936 | locus YER016W, strain bim1, stronger effect = lower value 1.03 | locus YER110C, stronger effect = lower value 0.945 | locus YER111C, strain swi4, stronger effect = lower value 1.01 | locus YER155C, strain BEM2, stronger effect = lower value 0.962 | locus YER167W, strain BCK2, stronger effect = lower value 0.947 | locus YFR010W, strain ubp6, stronger effect = lower value 0.986 | locus YGL078C, strain dbp3, stronger effect = lower value 0.976 | locus YGL167C, strain pmr1, stronger effect = lower value 1.06 | locus YGL173C, strain kem1, stronger effect = lower value 0.984 | locus YGL227W, strain vid30, stronger effect = lower value 0.986 | locus YGL248W, strain PDE1, stronger effect = lower value 0.916 | locus YGR135W, strain pre9, stronger effect = lower value 0.914 | locus YGR252W, strain gcn5, stronger effect = lower value 0.799 | locus YHR013C, strain ard1, stronger effect = lower value 0.862 | locus YHR027C, strain rpn1, stronger effect = lower value 0.979 | locus YHR079C, strain IRE1 (second series), stronger effect = lower value 0.979 | locus YHR079C, strain IRE1, stronger effect = lower value 0.952 | locus YHR094C, strain hxt1, stronger effect = lower value 0.969 | locus YHR200W, strain rpn10, stronger effect = lower value 0.969 | locus YIL073C, strain SPO22, stronger effect = lower value 0.833 | locus YIL125W, strain kgd1, stronger effect = lower value 0.973 | locus YIR030C, strain dcg1, stronger effect = lower value 0.978 | locus YJL092W, strain hpr5, stronger effect = lower value 0.97 | locus YJL115W, strain asf1, stronger effect = lower value 0.98 | locus YJL129C, strain trk1, stronger effect = lower value 0.929 | locus YJL134W, strain LCB3, stronger effect = lower value 0.996 | locus YJL154C, strain vps35, stronger effect = lower value 0.993 | locus YJL168C, strain set2, stronger effect = lower value 0.965 | locus YJL187C, strain SWE1 (second series), stronger effect = lower value 0.937 | [7] 0.973 | [8] 0.915 | locus YJR066W, strain TOR1, stronger effect = lower value 0.903 | [9] 0.955 | locus YKL009W, strain mrt4, stronger effect = lower value 0.973 | locus YKL068W, stronger effect = lower value 1.02 | locus YKL085W, strain MDH1 (second series), stronger effect = lower value 0.98 | locus YKL085W, strain MDH1, stronger effect = lower value 0.98 | locus YKL190W, strain CNB1, stronger effect = lower value 0.982 | locus YKR026C, strain gcn3, stronger effect = lower value 0.984 | locus YKR091W, strain srl3, stronger effect = lower value 0.979 | locus YLL026W, stronger effect = lower value 0.979 | locus YLL041C, strain sdh2, stronger effect = lower value 1.01 | [10] 0.727 | locus YLR058C, strain SHM2, stronger effect = lower value 0.949 | locus YLR102C, strain apc9, stronger effect = lower value 0.974 | locus YLR113W, strain HOG1, stronger effect = lower value 0.933 | locus YLR258W, strain gsy2, stronger effect = lower value 0.915 | [11] 0.805 | locus YLR342W, strain FKS1 (second series), stronger effect = lower value 0.809 | locus YLR342W, strain FKS1, stronger effect = lower value 0.92 | locus YLR357W, strain rsc2, stronger effect = lower value 0.985 | locus YLR370C, strain arc18, stronger effect = lower value 0.962 | locus YLR371W, strain rom2, stronger effect = lower value 0.951 | locus YLR384C, strain iki3, stronger effect = lower value 1 | locus YML016C, strain PPZ1, stronger effect = lower value 0.989 | locus YML032C, strain rad52, stronger effect = lower value 0.955 | locus YML120C, strain ndi1, stronger effect = lower value 0.979 | locus YML124C, strain tub3, stronger effect = lower value 0.982 | locus YMR078C, strain ctf18, stronger effect = lower value 0.981 | locus YMR125W, strain sto1, stronger effect = lower value 0.966 | locus YMR129W, stronger effect = lower value 0.996 | locus YMR223W, strain ubp8, stronger effect = lower value 0.941 | locus YMR231W, strain pep5, stronger effect = lower value 0.984 | [12] 0.955 | locus YNL067W, strain RPL9B, stronger effect = lower value 0.931 | [13] 0.96 | locus YNL183C, strain NPR1, stronger effect = lower value 0.9 | locus YNL209W, strain ssb2, stronger effect = lower value 0.967 | locus YNL233W, strain BNI4, stronger effect = lower value 0.873 | locus YNL248C, strain rpa49, stronger effect = lower value 0.935 | locus YNL250W, strain rad50, stronger effect = lower value 0.98 | locus YNL271C, strain bni1, stronger effect = lower value 0.971 | locus YNL298W, strain CLA4, stronger effect = lower value 0.93 | locus YNL322C, strain KRE1 (second series), stronger effect = lower value 0.98 | locus YNR049C, strain mso1, stronger effect = lower value 0.978 | locus YNR052C, strain pop2, stronger effect = lower value 0.964 | locus YOL006C, strain TOP1, stronger effect = lower value 0.724 | locus YOL012C, strain htz1 0.627 | locus YOL147C, strain pex11, stronger effect = lower value 0.956 | locus YOR001W, strain rrp6, stronger effect = lower value 0.955 | locus YOR061W, strain CKA2, stronger effect = lower value 0.979 | locus YOR069W, strain VPS5, stronger effect = lower value 1 | locus YOR070C, strain gyp1, stronger effect = lower value 0.929 | locus YOR080W, strain dia2, stronger effect = lower value 0.986 | locus YOR136W, strain idh2, stronger effect = lower value 0.967 | locus YOR144C, strain elg1, stronger effect = lower value 0.976 | locus YOR231W, strain MKK1, stronger effect = lower value 0.921 | locus YOR265W, strain rbl2, stronger effect = lower value 0.954 | locus YOR316C, strain cot1, stronger effect = lower value 0.967 | [14] 0.994 | locus YPL256C, strain CLN2, stronger effect = lower value 0.972 | locus YPR119W, strain clb2, stronger effect = lower value 0.994 | locus YPR141C, strain kar3, stronger effect = lower value 0.996 | locus YPR167C, strain met16, stronger effect = lower value 0.952 | strain wtn01, stronger effect = lower value 0.936
active: locus YAL026C, strain drs2, stronger effect = lower value 0.891 | locus YBR009C, strain hhf1, stronger effect = lower value 0.803 | locus YBR023C, strain chs3, stronger effect = lower value 0.882 | locus YBR231C, strain swc5, stronger effect = lower value 0.88 | locus YCL011C, strain gbp2, stronger effect = lower value 0.905 | locus YCL016C, strain dcc1, stronger effect = lower value 0.856 | [3] 0.887 | locus YCL069W, strain vba3, stronger effect = lower value 0.873 | locus YDR137W, strain rgp1, stronger effect = lower value 0.682 | locus YDR162C, strain NBP2, stronger effect = lower value 0.833 | locus YDR318W, strain mcm21, stronger effect = lower value 0.894 | locus YDR335W, strain msn5, stronger effect = lower value 0.899 | locus YDR392W, strain spt3, stronger effect = lower value 0.212 | locus YDR502C, strain sam2, stronger effect = lower value 0.893 | locus YEL003W, strain gim4, stronger effect = lower value 0.893 | locus YEL061C, strain CIN8 (second series), stronger effect = lower value 0.863 | [5] 0.911 | locus YER155C, strain BEM2 (second series), stronger effect = lower value 0.625 | locus YGL086W, strain mad1, stronger effect = lower value 0.9 | locus YGL240W, strain doc1, stronger effect = lower value 0.852 | locus YGL253W, strain hxk2, stronger effect = lower value 0.764 | locus YHR129C, strain ARP1, stronger effect = lower value 0.867 | locus YHR142W, strain chs7, stronger effect = lower value 0.668 | locus YIL066C, strain RNR3, stronger effect = lower value 0.832 | locus YJL095W, strain BCK1 (second series), stronger effect = lower value 0.864 | locus YJL164C, strain tpk1, stronger effect = lower value 0.852 | locus YJL166W, strain qcr8, stronger effect = lower value 0.756 | locus YKL160W, strain elf1, stronger effect = lower value 0.758 | locus YKR001C, strain vps1, stronger effect = lower value 0.861 | locus YLL001W, strain dnm1, stronger effect = lower value 0.845 | locus YLR027C, strain aat2, stronger effect = lower value 0.914 | locus YLR221C, strain rsa3, stronger effect = lower value 0.886 | locus YLR262C, strain YPT6 (second series), stronger effect = lower value 0.682 | locus YLR268W, strain sec22, stronger effect = lower value 0.852 | locus YLR320W, strain mms22, stronger effect = lower value 0.71 | locus YLR330W, strain CHS5, stronger effect = lower value 0.838 | locus YLR418C, strain cdc73, stronger effect = lower value 0.621 | locus YMR058W, strain fet3, stronger effect = lower value 0.87 | locus YMR205C, strain PFK2, stronger effect = lower value 0.68 | locus YNL071W, strain lat1, stronger effect = lower value 0.38 | locus YNL307C, strain MCK1, stronger effect = lower value 0.412 | locus YOR083W, strain WHI5, stronger effect = lower value 0.852 | locus YOR106W, strain vam3, stronger effect = lower value 0.842 | locus YOR184W, strain ser1, stronger effect = lower value 0.805 | locus YOR270C, strain vph1, stronger effect = lower value 0.686 | locus YOR290C, strain snf2, stronger effect = lower value 0.813 | locus YPL051W, strain arl3, stronger effect = lower value 0.852 | locus YPL078C, strain atp4, stronger effect = lower value 0.793 | locus YPL106C, strain sse1, stronger effect = lower value 0.841 | locus YPL240C, strain hsp82, stronger effect = lower value 0.87 | locus YPR163C, strain tif3, stronger effect = lower value 0.726
0.733 (active) and 0.959 (inactive): locus YJL095W, strain BCK1, stronger effect = lower value
0.838 (active) and 0.944 (inactive): [6]
